High-throughput results from PubChem.
NPC1 promoter act: NPC1 promoter activation | Huh7 NPC1 promoter luciferase reporter, 24 h | Potency, µM (titrated, usually from 9.22 µM), without a hit: at the top dose activation, hits mostly activators | hit rate 2.4% among 320,000 | AID 485313; further: % of control where 0% means no effect; nearly all actives have a fitted effect of over 60% in size
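In 1536-well qHTS, Huh7 cells harboring an NPC1 promoter–luciferase construct received compound for 24 h; activation was quantified by luminescence following luciferase reagent addition.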
ELG1 genotox: genotoxicity induction in ELG1-luciferase HEK293T cells; HEK293T ELG1-luciferase reporter, luminescence, 16 h; Potency, µM (doses to about 46 µM), without a hit: at the top dose activity change, positive = activation, actives largely listed as activators; hit rate 1.3% among 330,000; AID 504466; further: % of control where 0% means no effect; nearly all actives have a fitted effect of over 60% in size
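Luminescence read-out: rising ELG1-luciferase signal, reflecting elevated ELG1 protein under genetic stress, flags genotoxic compounds. Cells were treated for 16 hr at 37 °C before ONE-Glo detection.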
SMN2 splice enh: increases expression of the SMN2 splice variant | hit rate 2.8% among 210,000 | HEK293 SMN2-luciferase splicing reporter, luminescence, 30-36 h | Potency, µM (top dose mostly 46.1 µM), inactives show top-dose activity change, positive = activation, hits mostly activators; further: % of control where 0% means no effect; nearly all actives have a fitted effect of over 55% in size
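qHTS luciferase splicing reporter: luminescence rises when SMN2 exon 7 is included in transfected HEK293 cells. Compound exposure lasted 30-36 h at 37C, with 4.5 mM final sodium butyrate as control, followed by a ONE-Glo read.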
ELG1 DNA repair: ELG1-dependent DNA repair inhibition | HEK293T ELG1-luciferase reporter, luminescence, 16 h; DNA damage induced by 5-fluorouridine | Potency, µM (doses to about 46.1 µM), for inactives: at the top dose activity change, negative = inhibition, actives largely listed as inhibitors | hit rate 2.3% among 330,000 | AID 504467; further: on the % scale 0 is the no-effect control and ±100 the full control effect; nearly all actives have a fitted effect of over 55% in size
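Overnight (16 hr) co-exposure of 2,000 cells/well to 5-fluorouridine and compound at 37 °C preceded detection. Luciferase was quantified via ONE-Glo luminescence; loss of signal denotes inhibition.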
Rab9 prom act: activates the Rab9 promoter; Huh7 Rab9 promoter-luciferase reporter, luminescence, 24 h; Potency, µM (titrated, usually from 9.22 µM), for inactives: top-dose activation, negative = inhibition, actives largely listed as activators; hit rate 2.8% among 320,000; AID 485297; further: % of control where 0% means no effect; nearly all actives have a fitted effect of over 60% in size
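Huh7 reporter line, Rab9 promoter upstream of luciferase. Compound exposure 24 h at 37 °C in reduced-serum medium with 10% FBS. Read-out: luminescence.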
FLuc modulator: inhibits or activates purified firefly luciferase, miR-21 counter-screen; hit rate 6.9% among 360,000; purified FLuc, Km substrates, luminescence inhibition; Potency, µM (series often up to 57.5 µM), inactives show at the highest dose activity change, negative = inhibition, most hits filed as inhibitors; P08659; AID 588342;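 further: plate controls were vehicle for no effect and reference inhibitor for full effect; nearly all actives have a fitted effect of over 55% in size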
Target sequence (P08659 whole entry, looked up): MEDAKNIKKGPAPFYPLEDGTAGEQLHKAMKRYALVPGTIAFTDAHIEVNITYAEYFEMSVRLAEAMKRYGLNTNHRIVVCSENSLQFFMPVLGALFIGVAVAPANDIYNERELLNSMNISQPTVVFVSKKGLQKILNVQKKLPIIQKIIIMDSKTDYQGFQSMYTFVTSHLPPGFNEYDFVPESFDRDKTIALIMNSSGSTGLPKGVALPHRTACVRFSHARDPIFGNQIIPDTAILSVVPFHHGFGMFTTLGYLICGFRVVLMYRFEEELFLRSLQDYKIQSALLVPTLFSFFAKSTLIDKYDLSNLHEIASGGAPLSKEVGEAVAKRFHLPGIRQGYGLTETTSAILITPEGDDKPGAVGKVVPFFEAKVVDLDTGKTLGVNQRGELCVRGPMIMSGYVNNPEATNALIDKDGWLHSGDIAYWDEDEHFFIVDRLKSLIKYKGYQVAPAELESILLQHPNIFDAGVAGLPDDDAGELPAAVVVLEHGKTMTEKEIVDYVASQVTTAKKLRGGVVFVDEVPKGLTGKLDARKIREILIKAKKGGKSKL
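Purified P. pyralis luciferase (10nM final) with 10uM D-luciferin and 10uM ATP (Km levels) in 50mM Tris acetate pH 7.5, 10mM Mg acetate, 0.01% Tween-20, 0.05% BSA; qHTS 6-point titration, ~60 µM downward; luminescence read.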
* = called active by the depositor; ? = inconclusive; . = no result shown; [ ] = remark or other dose. In the library only some 9.4% were active in any assay of this set; here they are far more common. The call rests on the fitted dose curve; in most records, active means well fitted curve in the direction sought with a large enough effect; inconclusive means small, poorly fitted or top-dose-only effect, or another doubt; inactive means no such curve, though single readings can be large; an effect the other way counts as inactive or inconclusive. Potency means the concentration at half of the fitted maximal effect.

SMILES | NPC1 promoter act | ELG1 genotox | SMN2 splice enh | ELG1 DNA repair | Rab9 prom act | FLuc modulator
CCn1c(SCC(=O)Nc2cc(C)ccc2F)nnc1-c1ccccc1O | . | . | -21% | . | . | 5%
Cc1ccc(NC(=O)c2cccc3cccnc23)cc1 | 2.5µM* | ? | . | ? | 1.6µM* | 5.4µM*
O=C(Nc1ccc(Oc2ccc(C(=O)O)c(C(=O)O)c2)cc1)c1cccs1 | -2% | 2% | . | -1% | -6% | 21µM*
O=C(Nc1ccccc1N1CCOCC1)c1ccc(Cl)c(S(=O)(=O)NCc2ccco2)c1 | -4% | -11% | -2% | 16µM* | -9% | 2%
Cc1ccc(-c2c(C(=O)NCCc3ccccc3)oc(=O)c3ccccc23)cc1 | . | . | 2% | . | . | -3%
COc1ccc(OC)c(-c2nnc3n2N=C(c2ccc(OC)c(OC)c2)CS3)c1 | -15% | ? | . | -5% | -24% | 4%
COc1cc(OC)cc(-c2nc3nc(C)c(CCC(=O)Nc4ccc(C)c(C)c4)c(C)n3n2)c1 | . | . | -10% | . | . | -5%
Cc1ncc(CO)c(/C=N/NC(=O)c2ccoc2C)c1O | -7% | -3% | . | ? | -6% | -12%
O=C(Nc1ccc2c(c1)OCCO2)C(=O)NC1CC1 | ? | ? | . | ? | 2.8µM* | 4.8µM*
C/C(=N/NC(=O)c1ccc2c(c1)OCO2)c1ccc(Br)s1 | ? | ? | . | ? | 3.5µM* | 0%
O=C(NC(=S)Nc1cccc([N+](=O)[O-])c1)c1ccccc1 | ? | 14% | . | ? | 4µM* | ?
COc1ccc(CCN=C(N)NS(=O)(=O)c2ccc(F)cc2)cc1 | -3% | -11% | -44% | 18µM* | 4% | -1%
O=C(NCCc1nc(-c2ccccc2)cs1)c1ccc(Br)cc1 | -6% | 0% | -5%[1.84 µM] | ? | -6% | 15µM*
COc1ccc(CCNC(=O)c2cc3c(=O)n4ccccc4nc3n(C3CCCCC3)c2=N)cc1 | -2% | -15% | . | 23µM* | -8% | -2%
Cc1occc1C(=O)NNC(=O)Nc1ccc(F)cc1F | -1% | 0% | . | -3% | -4% | 1%
Cc1ccc(S(=O)(=O)C(CNS(=O)(=O)c2cc(F)ccc2F)c2cccs2)cc1 (centres undefined) | . | . | . | . | . | -14%
CNC(=O)COC(=O)/C=C/c1cn(-c2ccccc2)nc1-c1ccc2c(c1)OCCO2 | -4% | -4% | -32% | ? | 18% | -16%
COc1ccc(OCc2cc(C(=O)N(C)Cc3cc(C)no3)no2)c(Cl)c1 | 2.8µM* | ? | . | ? | 4µM* | 6µM*
CCOc1ccc(NC(=O)c2cc3ccccc3cc2OC)cc1 | ? | ? | . | ? | ? | 5.4µM*
O=C(N/N=C/c1cccc(F)c1)c1csc2c1CCCC2 | 1µM* | ? | 14µM* | ? | 1.3µM* | 4.8µM*
O=C(c1ccc2c(Cl)c3c(nc2c1)CCCC3)N1CCN(c2ccccc2F)CC1 | . | . | 5% | . | . | -1%
O=C(O)/C=C/c1ccc([N+](=O)[O-])o1 | -4% | 0% | 6% | ? | -4% | 3%
COc1cccc(-c2cc(=O)c3ccccc3o2)c1N | 2.3µM* | . | 11µM* | . | 2.1µM* | .
O=C(Nc1onc2c1CCCC2)c1ccccc1 | . | . | ? | . | . | 4.8µM*
COc1ccc(/C=C/c2ccc3ccccc3[n+]2C)cc1OC | -4% | ? | . | ? | -11% | 17µM*
SMILES | NPC1 promoter act | ELG1 genotox | SMN2 splice enh | ELG1 DNA repair | Rab9 prom act | FLuc modulator
Cc1ccccc1NC(=O)C1CCN(S(=O)(=O)c2c(C)noc2/C=C/c2ccco2)CC1 | . | . | 3% | . | . | -2%
COc1ccc(C2/C=C\CC(OCc3ccccc3)CC(=O)N2Cc2cccc(F)c2)cc1 (centres undefined) | . | -4% | . | 21µM* | . | .
COc1cc(C2c3c(oc4ccccc4c3=O)C(=O)N2Cc2ccc(C)cc2)ccc1O (centres undefined) | . | . | . | . | . | -4%
Oc1ccccc1N=Nc1nc(-c2ccccc2)c(-c2ccccc2)[nH]1 | -17% | 0% | -120% | -7% | -18% | ?
O=C(CSc1nnc(-c2ccccc2)c(-c2ccccc2)n1)NCCc1ccccc1 | . | . | . | . | . | -14%
CC(C)Cn1c(CN2CCN(c3cccc(Cl)c3)CC2)nc2c1c(=O)[nH]c(=O)n2C | . | . | . | . | . | -1%
Cn1c(-c2ccc(F)c(F)c2)cc2onc(-c3ccccc3)c2c1=O | 0.79µM* | 2.3µM* | . | ? | 1.1µM* | 1.3µM*
Cc1ccccc1CNC(=O)C(=O)NCC(c1ccco1)S(=O)(=O)c1ccc(F)cc1 (centres undefined) | . | . | . | . | . | -6%
CC1=C(C(=O)OC2CCCC2)C(c2cccc(Cl)c2Cl)CC(=O)N1 (centres undefined) | . | . | 12% | . | . | 5%
O=C(Nc1ccc2nc(SCC(=O)N3CCOCC3)sc2c1)c1ccccc1Cl | . | . | . | . | . | 21µM*
Cc1nn(CC(=O)Nc2ccc(C(C)C)cc2)c(=O)c2c(C)n(-c3ccc(Cl)cc3)nc12 | . | . | . | . | . | -17%
O=C(c1ccc(Cl)c(S(=O)(=O)N2CCCC2)c1)N1CCN(c2ccccc2)CC1 | -5% | -9% | -33% | 16µM* | -22% | -1%
O=C(NCc1ccccc1)Nc1cccn(Cc2ccccc2)c1=O | 1% | -2% | -18% | 10% | -7% | 11µM*
Cc1cc(N2CCOCC2)n2nc(-c3cccc(F)c3)cc2n1 | 1% | 5% | -10% | -23% | -3% | 0%
Cc1ccc(CNC(=O)c2nnc(Cc3cccc(F)c3)o2)cc1 | . | . | . | . | . | -7%
CN(CC(=O)Nc1ccc(F)cc1)C(=O)c1cc2c(s1)CCCCC2 | 1% | 12% | . | -1% | -6% | 0%
COc1ccc(F)cc1C1=CC(=O)C[C@H](c2ccc3c(c2)OCO3)C1 | -20% | 0% | . | -20% | 0% | -1%
Cn1cccc1C(=O)N1CCC[C@@]2(CCN(C(=O)Nc3cccc(F)c3)C2)C1 | . | . | -2% | . | . | .
COc1ccc(-c2cc(C(F)(F)F)nc(SCC(=O)NCC(C)C)n2)cc1OC | . | . | 11% | . | . | 3%
Cc1ccc2oc(-c3ccc(C)c(NC(=O)/C=C/c4ccc(Cl)cc4)c3)nc2c1 | . | . | 20% | . | . | 12µM*
COc1cccc(/C=N/Nc2nc3ccccc3[nH]2)c1OC | 4µM* | -20% | . | ? | 2.5µM* | 5.4µM*
NC(=O)C1CCN(C(=O)CC(c2ccccc2)c2ccccc2)CC1 | 1% | -3% | . | 0% | -1% | 0%
O=C(Cn1nc(CNc2ccc(Br)cc2)[n+]2c1CCCCC2)c1ccc([N+](=O)[O-])cc1 | -1% | -8% | . | -1% | 14% | 3%
Cc1ccc(OCC(=O)NN=C2c3ccccc3-c3ccccc32)cc1 | -5% | 1% | -14% | -4% | 5% | 4%
COCCn1c(C)cc(C(=O)CSc2nc(C)c(C)c(C)n2)c1C | -6% | 0% | -24% | ? | 0% | -19%
Cc1ccc(-n2c(SCC(=O)N/N=C/c3c(C)nn(-c4ccccc4)c3C)nc3ccccc3c2=O)cc1 | -4% | -3% | 9% | 23µM* | -5% | 2%
Cc1cccc(OC(=O)c2cc(-c3ccc4c(c3)OCCO4)on2)c1C | . | . | . | . | . | 5.4µM*
CC(C)(C)c1ccc(C(=O)NCC(=O)N/N=C/c2ccccc2OCC(=O)O)cc1 | 0% | 5% | 6% | ? | 0% | 17µM*
